Assay results: PubChem BioAssay (Tox21)
Results filed as inconclusive are left out. The source made the active and inactive calls. Unless noted, calls follow the shape of the dose curve; as a rule, active = well fitted curve in the direction sought with a large enough effect in the repeat runs; inconclusive = weak or mixed curves; inactive = no such curve, though single readings can be large; an effect the other way counts as inactive or inconclusive.

What was measured:
[1] = qHTS assay to identify small molecule antagonists of the vitamin D receptor (VDR) signaling pathway - cell viability counter screen (AID 743225); also: nearly all actives have a fitted effect of over 50% in size
How it was run: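 In this counter screen, VDR-bla HEK 293T cells receive test compound plus 3 nM final calcitriol for 16 h at 37C. Room-temperature steps of 2 h with the beta-lactamase substrate, then 30 min with CellTiter-Glo, precede the luminescence read.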

[2] = qHTS assay to identify small molecule agonists of the NFkB signaling pathway (AID 1159509; active = well fitted curve in the direction sought with a large enough effect in the signal ratio in the repeat runs, not every such curve was filed as active; the % refers to the signal ratio; also: series mostly up to about 61 µM)
How it was run: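 NFkB-bla ME-180 cells with a beta-lactamase reporter under an NF-kB response element were plated overnight, treated with compounds in DMSO for 5 hr at 37 C, then loaded with FRET substrate for 1.5 hr at room temperature.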

[3] = qHTS assay to identify small molecule agonists of the NFkB signaling pathway - cell viability counter screen (AID 1159515; calls by dose curve; also: series mostly up to about 61 µM; nearly all actives have a fitted effect of over 55% in size)
How it was run: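 Using the same wells as the NFkB reporter read, ME-180 NFkB-bla cells given compounds for 5 hr were assessed for viability via CellTiter-Glo, with luminescence taken after a 30 min room-temperature incubation.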

[4] = qHTS assay to identify small molecule agonists of the endoplasmic reticulum stress response signaling pathway (AID 1159516; active = well fitted activation curve with a large enough effect in the signal ratio in the repeat runs, not every such curve was filed as active; the % refers to the signal ratio)
How it was run: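 An ESRE-bla HeLa cell assay: compounds were pin-transferred from DMSO onto overnight-plated cells and left 5 hr at 37 C. Substrate was then loaded for 2 hr at room temperature before reading fluorescence at 460 nm and 530 nm.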

[5] = qHTS assay to identify small molecule agonists of the endoplasmic reticulum stress response signaling pathway - cell viability counter screen (AID 1159517; calls by dose curve;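 also: HeLa cells carrying an ER stress response element beta-lactamase reporter; series mostly up to about 61 µM; nearly all actives have a fitted effect of over 50% in size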)
How it was run: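 Luminescence readout: CellTiter-Glo, 30 min RT, same wells as the ESRE-bla reporter read. HeLa ESRE-bla, 1,500 cells/well, o/n 37 C; cpd 5 hr 37 C/5% CO2.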

[6] = qHTS assay to identify small molecule antagonists of the retinoid-related orphan receptor gamma (ROR-gamma) signaling pathway - cell viability counter screen (AID 1159520); also: nearly all actives have a fitted effect of over 50% in size
How it was run: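 Tet-on ROR gamma CHO cells (1,000/well) were plated 4 hr, given compounds in DMSO for 2 hr at 37 C, then induced with 1 uM final doxycycline for 16 hr. Viability was read as ATP by CellTiter-Glo luminescence after 30 min.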

[7] = target: Nuclear receptor ROR-gamma (Homo sapiens) (UniProt P51449); experiment: qHTS assay to identify small molecule antagonists of the retinoid-related orphan receptor gamma (ROR-gamma) signaling pathway (AID 1159521;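 also: CHO cells with doxycycline inducible ROR-gamma driving an RORE luciferase reporter; top concentration of the series differs between compounds; nearly all actives have a fitted effect of over 50% in size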)
How it was run: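 Screening format: cell-based luciferase reporter in CHO cells with doxycycline-inducible RORγ. Compound pre-exposure lasts 2 h, doxycycline is 1 uM final, induction runs 16 h at 37 C, and ONE-Glo luminescence is read.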

[8] = qHTS assay to identify small molecule agonists of the AP-1 signaling pathway - cell viability counter screen (AID 1159525; calls by dose curve; also: nearly all actives have a fitted effect of over 55% in size)
How it was run: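 ME-180 AP-1-bla, 2500 cells/well, Opti-MEM + 0.5% dialyzed FBS; overnight 37 °C; cpd 15-pt titration, 5 h 37 °C; CellTiter-Glo 30 min RT; luminescence read; normalised to TOAB and DMSO controls.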

[9] = qHTS assay to identify small molecule agonists of the AP-1 signaling pathway (AID 1159526; calls by dose curve)
[10] = qHTS assay to identify small molecule agonists of the RXR signaling pathway - cell viability counter screen (AID 1159529)
How it was run: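 Viability read-out for the RXR-alpha agonist qHTS: luminescent CellTiter-Glo signal after 30 min at RT. HEK 293T bla reporter cells, 2% charcoal-stripped FBS, 16 hr compound incubation; tetraoctyl ammonium bromide as cytotoxic control.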

[11] = qHTS assay to identify small molecule antagonists of the retinoid acid receptor (RAR) signaling pathway - cell viability counter screen (AID 1159551); also: nearly all actives have a fitted effect of over 35% in size
How it was run: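 Retinol-stimulated (1 uM final) C3RL4 cells, compound 6 h, 37 C; readout CellTiter-Glo luminescence (ATP) after 30 min RT incubation.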

[12] = qHTS assay to identify small molecule antagonists of the retinoic acid receptor (RAR) signaling pathway (AID 1159552; also: nearly all actives have a fitted effect of over 50% in size)
How it was run: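 Using a RARE-driven luciferase construct in C3RL4 cells, retinol at 1 uM final provided the agonist stimulus while compounds were co-applied. After 6 hours at 37 C, luminescence was recorded to flag inhibitors of retinol signaling.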

[13] = qHTS assay to identify small molecule agonists of the retinoic acid receptor (RAR) signaling pathway (AID 1159553)
How it was run: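 Reporter readout comes from luciferase under RARE control in C3RL4 cells; compound exposure lasts 6 hr at 37 C in 5% CO2, and luminescence is recorded following a 30 min room-temperature incubation with reagent.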

[14] = qHTS assay to identify small molecule antagonists of the estrogen related receptor (ERR) signaling pathway from Tox21 library - cell viability counter screen (AID 1224834); also: nearly all actives have a fitted effect of over 30% in size
How it was run: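 After 17.5 h of compound exposure at 37 C, ERR cells are incubated with CellTiter-Fluor for 30 min and fluorescence intensity serves as the viability measure.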

Measured: Potency

C=C(C)CN(CC)c1c([N+](=O)[O-])cc(C(F)(F)F)cc1[N+](=O)[O-]
inactive: all assays above

N#CC(O)c1ccccc1 (stereo not given)
not listed: [1] | [12] | [13]
inactive: all other assays above

CN1C(=S)CN=C(c2ccccc2)c2cc(Cl)ccc21
inactive: all assays above

CCC1(c2ccccc2)C(=O)N=C(O)NC1=O (stereo not given)
not listed: [12] | [13]
inactive: all other assays above

CCCSP(=O)(OCC)Oc1ccc(Br)cc1Cl (stereo not given)
inactive: all assays above

[Cl][Sn]([Cl])([Cl])[Cl]
not listed: [12] | [13]
inactive: all other assays above

C=C(C)[C@@H]1CC=C(C=O)CC1
not listed: [13]
inactive: all other assays above

CNC(=O)Oc1ccc(N(C)C)c(C)c1
inactive: all assays above

CC(C)CC#N
not listed: [1]
inactive: all other assays above

CC(C)(C)OC(=O)c1ncn2c1[C@@H]1CCCN1C(=O)c1c(Br)cccc1-2
not listed: [14]
inactive: all other assays above
